Measured values taken from the supplement of paper PMC10849652.
The full data set covers some 8,800 targets. This sample favours those with a hit. About 0.5% of all pairs of compound and target were hits.

compound: Cn1cc(-c2ccc3c(c2)CCN3C(=O)Cc2cccc(C(F)(F)F)c2)c2c(N)ncnc21; assay: log2 fold change, soluble protein after heating vs DMSO (PISA); higher = thermal stabilisation; K562 lysate, 10 uM; active = over 0.2 and 3.5 SD of the protein, either way, in both replicates (recomputed)
How it was run: (§1)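 Pellets of K562 cells were dounce-homogenised in PBS pH 7.4 with 1 mM MgCl2, and the crude extract was held at 1 mg/mL protein for a 30 min treatment with 10 μM compound. Aliquots were heated for 3 min over 48°C-58°C and pooled before NP-40 was added to 0.5% at 4°C. The supernatant from 21,000xg for 90 min was quantified by TMTpro 16plex LC-MS/MS with channel sums equalised. Values are reported from duplicates as log-two fold change in thermal stability relative to solvent controls.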

Sequence of UniProt Q8WVV9 (Q8WVV9 whole entry, looked up): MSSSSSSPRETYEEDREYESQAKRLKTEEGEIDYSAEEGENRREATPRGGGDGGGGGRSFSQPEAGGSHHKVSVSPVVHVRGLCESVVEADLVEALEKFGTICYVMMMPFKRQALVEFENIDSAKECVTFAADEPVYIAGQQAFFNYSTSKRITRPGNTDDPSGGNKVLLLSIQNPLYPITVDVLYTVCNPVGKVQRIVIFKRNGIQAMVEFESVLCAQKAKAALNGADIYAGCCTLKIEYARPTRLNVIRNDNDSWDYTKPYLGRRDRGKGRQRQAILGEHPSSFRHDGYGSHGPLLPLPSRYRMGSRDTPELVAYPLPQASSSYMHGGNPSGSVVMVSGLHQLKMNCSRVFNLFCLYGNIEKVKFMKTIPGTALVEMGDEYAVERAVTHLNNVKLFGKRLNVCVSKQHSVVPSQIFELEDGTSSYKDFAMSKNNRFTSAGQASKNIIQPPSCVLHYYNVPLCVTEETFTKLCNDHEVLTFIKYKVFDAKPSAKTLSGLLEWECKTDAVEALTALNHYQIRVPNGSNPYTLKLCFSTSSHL
Sequence of UniProt Q14687 (Q14687 whole entry, looked up): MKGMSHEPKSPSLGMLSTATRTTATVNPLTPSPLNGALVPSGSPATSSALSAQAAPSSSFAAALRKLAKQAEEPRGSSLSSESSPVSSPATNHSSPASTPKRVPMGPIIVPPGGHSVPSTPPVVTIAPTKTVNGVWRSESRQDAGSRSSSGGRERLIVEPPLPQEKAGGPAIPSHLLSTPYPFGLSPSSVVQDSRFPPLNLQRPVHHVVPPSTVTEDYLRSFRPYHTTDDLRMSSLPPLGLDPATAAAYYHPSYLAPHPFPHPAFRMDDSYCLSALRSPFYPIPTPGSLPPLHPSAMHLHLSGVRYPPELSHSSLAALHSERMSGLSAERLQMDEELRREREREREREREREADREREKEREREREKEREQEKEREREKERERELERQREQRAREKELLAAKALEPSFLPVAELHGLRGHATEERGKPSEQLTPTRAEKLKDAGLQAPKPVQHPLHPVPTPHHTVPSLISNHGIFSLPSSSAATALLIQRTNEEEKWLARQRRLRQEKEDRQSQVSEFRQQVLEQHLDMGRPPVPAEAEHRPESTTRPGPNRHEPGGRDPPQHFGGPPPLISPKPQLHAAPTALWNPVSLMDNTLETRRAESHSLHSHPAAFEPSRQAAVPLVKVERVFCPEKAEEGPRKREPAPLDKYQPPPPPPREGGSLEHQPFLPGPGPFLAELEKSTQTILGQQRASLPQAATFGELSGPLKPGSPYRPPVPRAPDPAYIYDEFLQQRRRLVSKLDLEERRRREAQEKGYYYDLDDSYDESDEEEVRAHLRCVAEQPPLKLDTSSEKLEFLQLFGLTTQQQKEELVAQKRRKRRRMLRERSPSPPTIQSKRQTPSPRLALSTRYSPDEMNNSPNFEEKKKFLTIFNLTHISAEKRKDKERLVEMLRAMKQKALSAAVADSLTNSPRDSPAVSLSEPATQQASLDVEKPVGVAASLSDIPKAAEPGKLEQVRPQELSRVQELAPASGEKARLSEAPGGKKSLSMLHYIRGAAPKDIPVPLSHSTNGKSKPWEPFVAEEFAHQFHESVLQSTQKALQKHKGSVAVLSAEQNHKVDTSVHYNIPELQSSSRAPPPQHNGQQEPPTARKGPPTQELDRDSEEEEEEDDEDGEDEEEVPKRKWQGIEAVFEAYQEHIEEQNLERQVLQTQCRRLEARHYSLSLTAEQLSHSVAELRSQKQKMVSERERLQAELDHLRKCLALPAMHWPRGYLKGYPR
Sequence of UniProt Q7Z4Q2 (Q7Z4Q2 whole entry, looked up): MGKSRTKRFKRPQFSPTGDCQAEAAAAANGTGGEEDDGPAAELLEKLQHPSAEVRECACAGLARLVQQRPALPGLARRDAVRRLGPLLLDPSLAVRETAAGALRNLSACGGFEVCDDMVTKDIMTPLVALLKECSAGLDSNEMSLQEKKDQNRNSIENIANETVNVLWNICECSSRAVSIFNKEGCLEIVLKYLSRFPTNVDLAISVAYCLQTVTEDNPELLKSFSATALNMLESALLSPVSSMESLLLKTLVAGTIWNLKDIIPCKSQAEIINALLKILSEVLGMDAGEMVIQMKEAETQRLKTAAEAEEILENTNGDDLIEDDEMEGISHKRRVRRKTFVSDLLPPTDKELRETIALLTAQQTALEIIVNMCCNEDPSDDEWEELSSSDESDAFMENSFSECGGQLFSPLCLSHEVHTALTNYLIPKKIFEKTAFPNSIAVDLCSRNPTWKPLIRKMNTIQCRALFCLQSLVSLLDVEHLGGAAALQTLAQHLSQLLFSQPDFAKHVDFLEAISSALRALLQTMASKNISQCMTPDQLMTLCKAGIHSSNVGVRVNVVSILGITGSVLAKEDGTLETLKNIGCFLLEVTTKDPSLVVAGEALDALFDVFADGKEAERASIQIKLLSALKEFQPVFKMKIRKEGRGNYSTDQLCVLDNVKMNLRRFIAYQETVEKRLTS
Sequence of UniProt P43250 (P43250 whole entry, looked up): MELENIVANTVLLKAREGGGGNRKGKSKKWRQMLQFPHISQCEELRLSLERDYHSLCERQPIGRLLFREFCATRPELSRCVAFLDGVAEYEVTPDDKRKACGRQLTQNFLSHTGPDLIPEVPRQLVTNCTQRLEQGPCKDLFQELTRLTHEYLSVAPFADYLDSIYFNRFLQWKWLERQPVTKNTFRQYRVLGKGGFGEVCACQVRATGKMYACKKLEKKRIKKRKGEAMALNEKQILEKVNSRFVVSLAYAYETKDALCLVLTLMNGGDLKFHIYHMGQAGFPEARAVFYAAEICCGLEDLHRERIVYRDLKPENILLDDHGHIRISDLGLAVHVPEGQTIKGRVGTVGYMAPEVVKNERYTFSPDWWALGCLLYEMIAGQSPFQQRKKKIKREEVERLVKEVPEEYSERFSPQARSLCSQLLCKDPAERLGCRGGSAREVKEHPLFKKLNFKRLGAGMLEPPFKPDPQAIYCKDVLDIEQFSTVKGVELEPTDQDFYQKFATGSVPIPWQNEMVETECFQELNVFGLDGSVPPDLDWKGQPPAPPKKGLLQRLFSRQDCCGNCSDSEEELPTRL
Sequence of UniProt Q9BUJ2 (Q9BUJ2 whole entry, looked up): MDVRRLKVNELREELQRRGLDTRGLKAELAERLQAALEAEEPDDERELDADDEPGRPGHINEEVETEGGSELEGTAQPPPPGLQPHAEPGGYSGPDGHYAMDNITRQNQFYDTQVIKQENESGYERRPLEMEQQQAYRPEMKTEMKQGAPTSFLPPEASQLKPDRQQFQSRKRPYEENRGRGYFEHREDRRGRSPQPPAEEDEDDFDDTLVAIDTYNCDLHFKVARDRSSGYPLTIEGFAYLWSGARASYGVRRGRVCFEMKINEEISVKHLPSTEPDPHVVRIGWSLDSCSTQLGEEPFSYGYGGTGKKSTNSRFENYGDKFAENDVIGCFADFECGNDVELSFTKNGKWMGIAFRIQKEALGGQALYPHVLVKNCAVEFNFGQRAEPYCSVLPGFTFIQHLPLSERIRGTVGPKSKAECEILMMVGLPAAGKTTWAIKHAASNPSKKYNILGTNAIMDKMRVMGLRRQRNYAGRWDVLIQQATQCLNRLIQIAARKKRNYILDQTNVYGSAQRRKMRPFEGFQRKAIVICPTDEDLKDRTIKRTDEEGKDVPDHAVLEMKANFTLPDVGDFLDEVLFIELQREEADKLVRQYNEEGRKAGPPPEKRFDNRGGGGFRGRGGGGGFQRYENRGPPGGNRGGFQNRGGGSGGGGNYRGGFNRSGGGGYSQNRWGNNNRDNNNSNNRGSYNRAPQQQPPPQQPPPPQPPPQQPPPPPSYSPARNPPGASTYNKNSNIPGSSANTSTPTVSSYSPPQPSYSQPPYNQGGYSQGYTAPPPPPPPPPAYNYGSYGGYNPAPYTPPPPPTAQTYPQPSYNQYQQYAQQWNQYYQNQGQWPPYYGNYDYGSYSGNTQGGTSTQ
Sequence of UniProt P52272 (P52272 whole entry, looked up): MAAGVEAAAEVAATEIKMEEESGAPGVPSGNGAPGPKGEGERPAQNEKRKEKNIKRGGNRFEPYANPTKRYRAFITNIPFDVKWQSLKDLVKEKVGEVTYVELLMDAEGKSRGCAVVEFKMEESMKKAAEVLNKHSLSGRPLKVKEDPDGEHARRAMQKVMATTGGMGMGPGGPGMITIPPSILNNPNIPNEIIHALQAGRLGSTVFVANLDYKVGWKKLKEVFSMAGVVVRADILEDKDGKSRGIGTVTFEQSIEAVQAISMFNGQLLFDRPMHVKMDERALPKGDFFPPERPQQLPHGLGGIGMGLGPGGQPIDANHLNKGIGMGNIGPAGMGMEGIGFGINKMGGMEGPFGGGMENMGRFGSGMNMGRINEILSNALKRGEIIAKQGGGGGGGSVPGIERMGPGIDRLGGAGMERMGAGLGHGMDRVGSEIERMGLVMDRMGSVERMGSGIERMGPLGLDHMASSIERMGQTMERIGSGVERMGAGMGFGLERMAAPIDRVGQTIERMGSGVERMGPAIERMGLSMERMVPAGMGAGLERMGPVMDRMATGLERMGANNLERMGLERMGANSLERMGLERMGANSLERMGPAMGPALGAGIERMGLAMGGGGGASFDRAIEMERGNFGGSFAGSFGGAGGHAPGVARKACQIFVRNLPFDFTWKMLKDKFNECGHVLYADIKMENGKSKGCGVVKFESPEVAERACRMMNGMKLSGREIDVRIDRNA
Sequence of UniProt Q9BXW7 (Q9BXW7 whole entry, looked up): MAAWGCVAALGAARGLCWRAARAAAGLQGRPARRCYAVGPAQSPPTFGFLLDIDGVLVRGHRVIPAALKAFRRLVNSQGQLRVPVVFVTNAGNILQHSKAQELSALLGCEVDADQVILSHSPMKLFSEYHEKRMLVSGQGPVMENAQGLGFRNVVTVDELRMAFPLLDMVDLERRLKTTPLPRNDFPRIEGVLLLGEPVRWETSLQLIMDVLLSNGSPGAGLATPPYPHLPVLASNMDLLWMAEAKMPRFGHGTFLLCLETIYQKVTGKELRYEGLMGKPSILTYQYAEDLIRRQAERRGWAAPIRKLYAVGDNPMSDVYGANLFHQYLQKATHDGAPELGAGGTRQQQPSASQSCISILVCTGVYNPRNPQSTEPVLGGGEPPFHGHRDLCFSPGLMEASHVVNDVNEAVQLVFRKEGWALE

log2 fold change, inactive:
HMGB1 (UniProt P09429) -0.03
IGF2BP2 (UniProt Q9Y6M1) 0.031
GNB1 (UniProt P62873) -0.029
IRAK1 (UniProt P51617) 0.131
GRK6 isoform 2 (UniProt P43250) -0.014
ICAM2 (UniProt P13598) -0.035
IMMT (UniProt C9J406) 0.051
GUSB (UniProt P08236) -0.002
HSPA14 (UniProt Q0VDF9) 0.034
HNRNPH2 (UniProt P55795) 0.003
HDAC6 (UniProt Q9UBN7) 0.042
HSP90AA4P (UniProt Q58FG1) 0.038
KHK isoform 2 (UniProt P50053) -0.035
GTF3C3 (UniProt Q9Y5Q9) 0.009
H4C1 (UniProt P62805) 0.048
HSPB1 (UniProt P04792) 0.015
GNL3 (UniProt Q9BVP2) -0.003
KDM5C (UniProt P41229) 0.033
GOLGA1 (UniProt Q92805) 0.022
KATNBL1 (UniProt Q9H079) -0.073
HNRNPM (UniProt P52272) 0.01
HEATR3 (UniProt Q7Z4Q2) 0.062
HNRNPUL1 (UniProt Q9BUJ2) 0.01
HDGFL2 isoform 2 (UniProt Q7Z4V5) -0.023
HNRNPLL (UniProt Q8WVV9) -0.001
HDAC3 (UniProt O15379) 0.007
IMPDH1 isoform 6 (UniProt P20839) -0.006
HDHD5 (UniProt Q9BXW7) -0.042
KDM6A (UniProt O15550) 0.015
ILKAP (UniProt Q9H0C8) -0.009
IRF2BPL (UniProt Q9H1B7) -0.059
GSTP1 (UniProt P09211) -0.01
GLUL (UniProt P15104) -0.002
GSE1 (UniProt Q14687) -0.005
GSTCD (UniProt Q8NEC7) -0.098
HMGN4 (UniProt O00479) 0.003

compound: Cn1cc(CNCC2CCN(c3ncc(C(=O)NO)cn3)CC2)c2ccccc21 [quisinostat]; assay: as above
How it was run: as §1

log2 fold change, inactive:
HMGB1 (UniProt P09429) 0.108
IGF2BP2 (UniProt Q9Y6M1) 0.012
GNB1 (UniProt P62873) 0.107
IRAK1 (UniProt P51617) -0.145
GRK6 isoform 2 (UniProt P43250) -0.043
ICAM2 (UniProt P13598) 0.007
IMMT (UniProt C9J406) 0.022
GUSB (UniProt P08236) -0.109
HSPA14 (UniProt Q0VDF9) -0.026
HNRNPH2 (UniProt P55795) -0.147
HDAC6 (UniProt Q9UBN7) 0.031
HSP90AA4P (UniProt Q58FG1) -0.145
KHK isoform 2 (UniProt P50053) -0.021
GTF3C3 (UniProt Q9Y5Q9) -0.134
H4C1 (UniProt P62805) 0.137
HSPB1 (UniProt P04792) 0.025
GNL3 (UniProt Q9BVP2) -0.164
KDM5C (UniProt P41229) -0.084
GOLGA1 (UniProt Q92805) -0.073
KATNBL1 (UniProt Q9H079) 0.035
HNRNPM (UniProt P52272) 0.055
HEATR3 (UniProt Q7Z4Q2) -0.078
HNRNPUL1 (UniProt Q9BUJ2) 0.015
HDGFL2 isoform 2 (UniProt Q7Z4V5) -0.061
HNRNPLL (UniProt Q8WVV9) -0.063
HDAC3 (UniProt O15379) -0.004
IMPDH1 isoform 6 (UniProt P20839) -0.121
HDHD5 (UniProt Q9BXW7) -0.026
KDM6A (UniProt O15550) -0.062
ILKAP (UniProt Q9H0C8) 0.011
IRF2BPL (UniProt Q9H1B7) 0.032
GSTP1 (UniProt P09211) -0.016
GLUL (UniProt P15104) 0.071
GSE1 (UniProt Q14687) -0.093
GSTCD (UniProt Q8NEC7) -0.053
HMGN4 (UniProt O00479) 0.171
